Records with an inconclusive call do not appear. The source made the active and inactive calls. Unless noted, calls follow the shape of the dose curve; as a rule, active = well fitted cell-killing curve with a large enough effect in the repeat runs (not every such curve was filed as active); inconclusive = weak or mixed curves, or effect the other way; inactive = no such curve, though single readings can be large or run the other way.
Tested on: not listed separately
Assay: qHTS assay to identify small molecule antagonists of the farnesoid-X-receptor (FXR) signaling pathway - cell viability counter screen (AID 743221); also: nearly all actives have a fitted effect of over 50% in size
Conditions: FXR-bla HEK293T viability, CellTiter-Glo luminescence, 16 h; series mostly up to 62.6 µM; activity change, negative = cytotoxicity: at the top concentration
Procedure, shortened: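 HEK 293T FXR-bla cells, 5 h pre-incubation; compound + CDCA 50 uM final, 16 h, 37 C; beta-lactamase FRET read first, then CellTiter-Glo luminescence, 30 min RT.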
% is scaled to controls: 0 for no effect and ±100 for the full control effect.

SMILES | activity change, negative = cytotoxicity
CC(C)(C)N | 0.0567% (inactive)
Cc1cc(C)n(CO)n1 | 6.8% (inactive)
O=C(O)CCc1nc2ccccc2[nH]1 | 7.85% (inactive)
CC(C)(C)NCC(O)COc1ccc(NC(=O)NC2CCCCC2)cc1 (configuration not stated) | -2.65% (inactive)
CCCCCCCCCCCCCCCCCCCl | 0.201% [at 5.95 µM] (inactive)
O=C(c1ccc(Cl)cc1)c1ccc(Cl)cc1 | 0.331% (inactive)
CCC(C)C1N=C(C)C(C)S1 (configuration not stated) | -6.8% (inactive)
N#Cc1ccc(CC(=O)c2cccc(C(F)(F)F)c2)cc1 | 4% (inactive)
O=S(=O)(O)c1cc(Cl)c(Cl)cc1Cl | -17.6% (inactive)
CCCc1nc(C)c2c(=O)[nH]c(-c3cc(S(=O)(=O)N4CCN(CC)CC4)ccc3OCC)nn12 | -1.89% (inactive)
CS(C)=O | 15.7% (inactive)
CCOc1ccc2c(c1)C(C)CC(C)(C)N2 (configuration not stated) | -1.59% (inactive)
O=P(c1ccccc1)(c1ccccc1)c1ccccc1 | 5.49% (inactive)
Cc1ccc(NC=O)c(C)c1 | 2.45% (inactive)
CCC1=C(C)CN(C(=O)NCCc2ccc(S(=O)(=O)NC(=O)NC3CCC(C)CC3)cc2)C1=O (configuration not stated) | -2.49% (inactive)
COc1cc(C)c(Cc2cnc(N)nc2N)cc1OC | 3.22% (inactive)

SMILES | activity change, negative = cytotoxicity
C=CC(C)(O)CC/C=C(/C)CCC=C(C)C (configuration not stated) | 1.19% (inactive)
CCCCCO | 0.332% (inactive)
O=c1[nH]nc(-c2ccc([N+](=O)[O-])o2)o1 | -4.74% (inactive)
Clc1cccc(C(c2ccc3nc[nH]c3c2)n2ccnc2)c1 (configuration not stated) | -0.224% (inactive)
O=C(O)c1ccncc1 | -0.814% [at 81.1 µM] (inactive)
CC1=C(C)C(=O)C(C(CCCCCC(=O)O)c2ccccc2)=C(C)C1=O (configuration not stated) | -3.15% (inactive)
O=[N+]([O-])c1ccccc1CCO | 1.34% [at 81.1 µM] (inactive)
CCc1c(C)[nH]c2c1C(=O)C(CN1CCOCC1)CC2 (configuration not stated) | -2.11% (inactive)
Cc1nc(C)c(C)nc1C | 7.26% (inactive)
CCCCCCCCCCCCN1CCOCC1 | -0.328% (inactive)
O=Cc1ccc([N+](=O)[O-])cc1 | -4.18% [at 81.1 µM] (inactive)
C=CCCC | -7.78% [at 81.1 µM] (inactive)
C1CCN(CN2CCCCC2)CC1 | 4.56% (inactive)
CC(C)=CCC/C(C)=C/C=N/O | -13.8% (inactive)
Cc1ccccc1CCO | -0.0453% (inactive)
OCCCO | -0.136% [at 81.1 µM] (inactive)

Target: Vitamin D3 receptor (Homo sapiens) (UniProt P11473)
Sequence (P11473 whole entry, looked up): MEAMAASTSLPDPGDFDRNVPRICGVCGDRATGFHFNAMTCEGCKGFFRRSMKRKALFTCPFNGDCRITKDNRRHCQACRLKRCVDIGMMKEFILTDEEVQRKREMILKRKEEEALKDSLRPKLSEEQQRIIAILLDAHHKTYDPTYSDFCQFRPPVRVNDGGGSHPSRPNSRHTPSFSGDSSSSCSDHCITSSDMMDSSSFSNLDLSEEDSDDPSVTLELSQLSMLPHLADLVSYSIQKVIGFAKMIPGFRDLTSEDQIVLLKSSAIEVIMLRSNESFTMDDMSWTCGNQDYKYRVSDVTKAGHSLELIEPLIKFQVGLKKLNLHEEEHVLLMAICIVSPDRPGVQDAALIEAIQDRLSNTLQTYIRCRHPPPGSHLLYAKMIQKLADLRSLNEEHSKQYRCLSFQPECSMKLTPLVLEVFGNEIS
Assay: qHTS assay to identify small molecule agonists of the vitamin D receptor (VDR) signaling pathway (AID 743222; calls by dose curve)
Conditions: HEK293T VDR-UAS-bla, beta-lactamase FRET ratio, 16 h; series mostly up to 63.5 µM; activation: at the top concentration
Procedure, shortened: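 Cells carrying a VDR-driven beta-lactamase reporter are seeded at 2,000 per well and rested 4 h. Compounds in DMSO are added for 16 h at 37C, and FRET substrate fluorescence is measured after 2 h at room temperature.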

SMILES | activation
CC(=O)Nc1cccc(N)c1 | 3.42% [at 81.1 µM] (inactive)
CC(C)(C)N | 2.7% (inactive)
Cc1cc(C)n(CO)n1 | 4.51% (inactive)
CC(C)(C)NCC(O)COc1ccc(NC(=O)NC2CCCCC2)cc1 (configuration not stated) | 3.86% (inactive)
CCCCCCCCCCCCCCCCCCCl | 1.2% [at 6.01 µM] (inactive)
O=C(c1ccc(Cl)cc1)c1ccc(Cl)cc1 | 2.59% (inactive)
CC(C)C/C=C(\C=O)c1ccccc1 | -12.9% (inactive)
N#Cc1ccc(CC(=O)c2cccc(C(F)(F)F)c2)cc1 | 0.0826% (inactive)
O=S(=O)(O)c1cc(Cl)c(Cl)cc1Cl | -0.127% (inactive)
CCCc1nc(C)c2c(=O)[nH]c(-c3cc(S(=O)(=O)N4CCN(CC)CC4)ccc3OCC)nn12 | -6.38% (inactive)
CS(C)=O | -12.4% (inactive)
O=P(c1ccccc1)(c1ccccc1)c1ccccc1 | -8.36% (inactive)
CCCC(=O)OCc1ccccc1 | 2.06% (inactive)
Cc1ccc(NC=O)c(C)c1 | -2.91% (inactive)
CCC1=C(C)CN(C(=O)NCCc2ccc(S(=O)(=O)NC(=O)NC3CCC(C)CC3)cc2)C1=O (configuration not stated) | 0.487% (inactive)
CCCCCO | 11.6% (inactive)
O=c1[nH]nc(-c2ccc([N+](=O)[O-])o2)o1 | -2.59% (inactive)
Clc1cccc(C(c2ccc3nc[nH]c3c2)n2ccnc2)c1 (configuration not stated) | 3.38% (inactive)
O=C(O)c1ccncc1 | 1.6% [at 81.1 µM] (inactive)
CC1=C(C)C(=O)C(C(CCCCCC(=O)O)c2ccccc2)=C(C)C1=O (configuration not stated) | -19.4% (inactive)
O=[N+]([O-])c1ccccc1CCO | 11.5% [at 81.1 µM] (inactive)
O=c1[nH][nH]c2ccccc12 | -14.8% [at 81.1 µM] (inactive)
CCc1c(C)[nH]c2c1C(=O)C(CN1CCOCC1)CC2 (configuration not stated) | 6.2% (inactive)
Cc1nc(C)c(C)nc1C | -7.06% (inactive)
CCCCCCCCCCCCN1CCOCC1 | -7% (inactive)
O=Cc1ccc([N+](=O)[O-])cc1 | 3.67% [at 81.1 µM] (inactive)
C=CCCC | 0.23% [at 81.1 µM] (inactive)
C1CCN(CN2CCCCC2)CC1 | -2.59% (inactive)
CC(C)=CCC/C(C)=C/C=N/O | -6.96% (inactive)
OCCCO | 2.95% [at 81.1 µM] (inactive)
